About 2,000 (36%) of roughly 5,500 compounds were called active. Inconclusive results (about 18%) are left out. No stated cut-off is given here; in the data, active means normalized growth mostly below about 0.91 (no sharp cut-off); inconclusive means no clear call, values can overlap the other calls; inactive means mostly above about 0.92. This is one part of the list.
Test: chemical genetic growth profiling, strain panel (AID 1159580);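 further: tested at 20 µM; growth read once vehicle control cultures reached saturation at 30 °C; 1 = growth at the plate median or of vehicle wells; lower values mean less growth of the strain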
Conditions: S. cerevisiae deletion strains, growth OD

Measured: normalized growth

O=c1cc(-c2ccc(O)cc2)oc2cc(O)ccc12
inactive: locus YAL021C, strain ccr4, active compounds read low 0.967 | locus YAL026C, strain drs2, active compounds read low 0.95 | locus YAL030W, strain snc1, active compounds read low 0.959 | locus YBL061C, strain skt5, active compounds read low 0.967 | locus YBR009C, strain hhf1, active compounds read low 0.929 | locus YBR023C, strain chs3, active compounds read low 0.958 | locus YBR171W, strain sec66, active compounds read low 0.981 | locus YBR231C, strain swc5, active compounds read low 0.974 | locus YBR279W, strain paf1, active compounds read low 0.974 | locus YCL011C, strain gbp2, active compounds read low 0.948 | locus YCL016C, strain dcc1, active compounds read low 0.976 | locus YCL061C, strain MRC1, active compounds read low 0.976 | locus YCL069W, strain vba3, active compounds read low 0.969 | locus YCR088W, strain abp1, active compounds read low 0.957 | locus YDL005C, strain med2, active compounds read low 0.963 | locus YDL040C, strain nat1, active compounds read low 0.968 | locus YDR001C, strain nth1, active compounds read low 0.96 | locus YDR069C, strain doa4, active compounds read low 0.949 | locus YDR137W, strain rgp1, active compounds read low 0.925 | locus YDR159W, strain sac3, active compounds read low 0.866 | locus YDR195W, strain ref2 0.963 | locus YDR297W, strain sur2, active compounds read low 0.966 | locus YDR334W, strain swr1, active compounds read low 0.954 | locus YDR335W, strain msn5, active compounds read low 0.984 | locus YDR392W, strain spt3, active compounds read low 0.853 | locus YEL003W, strain gim4, active compounds read low 0.972 | locus YEL037C, strain rad23, active compounds read low 0.952 | locus YEL061C, strain CIN8 (second series), active compounds read low 0.949 | locus YER015W, strain faa2, active compounds read low 0.973 | locus YER016W, strain bim1, active compounds read low 0.976 | locus YER111C, strain swi4, active compounds read low 0.961 | locus YER155C, strain BEM2 (second series), active compounds read low 0.897 | locus YFR010W, strain ubp6, active compounds read low 0.941 | locus YGL167C, strain pmr1, active compounds read low 0.945 | locus YGL173C, strain kem1, active compounds read low 0.972 | locus YGL227W, strain vid30, active compounds read low 0.941 | locus YGL240W, strain doc1, active compounds read low 0.958 | locus YGL253W, strain hxk2, active compounds read low 0.98 | locus YHR013C, strain ard1, active compounds read low 0.925 | locus YHR027C, strain rpn1, active compounds read low 0.957 | locus YHR030C, strain SLT2, active compounds read low 0.948 | locus YHR079C, strain IRE1, active compounds read low 0.935 | locus YHR142W, strain chs7, active compounds read low 0.935 | locus YJL092W, strain hpr5, active compounds read low 0.97 | locus YJL095W, strain BCK1 (second series), active compounds read low 0.968 | locus YJL095W, strain BCK1, active compounds read low 0.969 | locus YJL115W, strain asf1, active compounds read low 0.968 | locus YJL129C, strain trk1, active compounds read low 0.915 | locus YJL154C, strain vps35, active compounds read low 0.975 | locus YJL164C, strain tpk1, active compounds read low 0.962 | locus YJL166W, strain qcr8, active compounds read low 0.969 | locus YJL187C, strain SWE1, active compounds read low 0.964 | locus YJR066W, strain TOR1, active compounds read low 0.938 | locus YKL160W, strain elf1, active compounds read low 0.973 | locus YKR026C, strain gcn3, active compounds read low 0.945 | locus YKR091W, strain srl3, active compounds read low 0.964 | locus YLL001W, strain dnm1, active compounds read low 0.958 | locus YLL026W, active compounds read low 0.96 | locus YLL041C, strain sdh2, active compounds read low 0.976 | locus YLR027C, strain aat2, active compounds read low 0.953 | locus YLR113W, strain HOG1, active compounds read low 0.918 | locus YLR221C, strain rsa3, active compounds read low 0.974 | locus YLR258W, strain gsy2, active compounds read low 0.956 | locus YLR262C, strain YPT6 (second series), active compounds read low 0.926 | locus YLR320W, strain mms22, active compounds read low 0.937 | locus YLR342W, strain FKS1, active compounds read low 0.954 | locus YLR357W, strain rsc2, active compounds read low 0.944 | locus YLR370C, strain arc18, active compounds read low 0.948 | locus YLR384C, strain iki3, active compounds read low 0.961 | locus YML120C, strain ndi1, active compounds read low 0.948 | locus YMR058W, strain fet3, active compounds read low 0.965 | locus YMR125W, strain sto1, active compounds read low 0.941 | locus YMR129W, active compounds read low 0.966 | locus YMR205C, strain PFK2, active compounds read low 0.922 | locus YMR231W, strain pep5, active compounds read low 0.966 | locus YNL071W, strain lat1, active compounds read low 0.972 | locus YNL183C, strain NPR1, active compounds read low 0.924 | locus YNL209W, strain ssb2, active compounds read low 0.973 | locus YNL248C, strain rpa49, active compounds read low 0.971 | locus YNL322C, strain KRE1 (second series), active compounds read low 0.956 | locus YNR049C, strain mso1, active compounds read low 0.964 | locus YOR001W, strain rrp6, active compounds read low 0.979 | locus YOR070C, strain gyp1, active compounds read low 0.971 | locus YOR080W, strain dia2, active compounds read low 0.968 | locus YOR083W, strain WHI5, active compounds read low 0.982 | locus YOR106W, strain vam3, active compounds read low 0.946 | locus YOR231W, strain MKK1, active compounds read low 0.942 | locus YOR265W, strain rbl2, active compounds read low 0.975 | locus YOR270C, strain vph1, active compounds read low 0.833 | locus YOR290C, strain snf2, active compounds read low 0.921 | locus YPL051W, strain arl3, active compounds read low 0.984 | locus YPL078C, strain atp4, active compounds read low 0.963 | locus YPL106C, strain sse1, active compounds read low 0.937 | locus YPL240C, strain hsp82, active compounds read low 0.955 | locus YPL256C, strain CLN2, active compounds read low 0.944

— PubChem BioAssay AID1159580 (chemical genetic matrix, 2015)
